High-throughput results from PubChem BioAssay.
CHT allo act: allosteric activators of human choline transporter CHT. Q9GZV3. CHT-expressing cells, membrane potential dye, choline EC20; hits give high values; LV-AA mutant CHT in HEK293 cells. B-score at 10 µM. 0.49% of 310,000 active. AID 488977;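 active = initial fluorescence not abnormally high and integrated response B-score, plate-corrected, over 3 SD above library mean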
CHT block: human CHT choline transport inhibition. Q9GZV3. CHT-expressing cells, membrane potential dye, choline response; hits give low values. B-score at 10 µM. 0.86% of 310,000 active;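 active = B-score over 3 SD under the library average, and starting fluorescence ratio not unusually high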;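 note: choline stimulus applied at its EC90 after an EC20 pre-addition; B-score computed on integrated fluorescence ratio after choline addition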
ANO1 activ: activators or potentiators of mouse TMEM16A chloride channel. Q8BHY3. HEK293 TMEM16A/YFP-H148Q/I152L, iodide quench fluorescence; hits give low values. B-score at 10 µM. 0.3% of 340,000 active;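 active = fluorescence-ratio B-score plate-corrected deviation score at least 3 library SD below zero, with starting fluorescence score within 5 deviations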;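 note: channel opened by trigger with iodide after compound preincubation; score built on the fluorescence ratio of max minus min over baseline; more negative score means more quench and so TMEM16A activation or potentiation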
TMEM16A inh: mouse TMEM16A channel inhibition, primary screen; 1.2% of 310,000 active; Q8BHY3; HEK293 TMEM16A/YFP iodide influx fluorescence, ionomycin; normalized B-score (activity score, 25-100; higher = stronger inhibition) at 10 µM;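 active = ratio plate-corrected score three or more library SD toward inhibition, starting fluorescence score within five deviations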;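 note: score derived from kinetic fluorescence span divided by baseline fluorescence per well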
Kir21 inh: inhibitors of mouse Kir2.1 inward-rectifier potassium channel | B-score at 10 µM | HEK293-Kir2.1, FluxOR thallium flux fluorescence; hits give low values | P35561 | 0.85% of 310,000 active;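 active = fluorescence ratio B-score at or below minus 3 SD of library scores, with starting-brightness B-score within 2 SD, cut at about -4.2 in these data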;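 note: channel flux triggered by added potassium and thallium sulfate stimulus; B-score of peak minus minimum fluorescence over baseline after thallium stimulus; more negative B-score means stronger Kir2.1 block with less thallium influx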
GPR7 antag: antagonists of human GPR7 (neuropeptides B/W receptor 1); GPR7-expressing cells, fluorescence antagonist assay; inhibition, % at 4.4 µM; 1.1% of 290,000 active; in the data active = inhibition above about 16%, passing the limit was not always enough;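 note: cells stimulated with the agonist NPW; 0% = agonist with vehicle and 100% = vehicle without agonist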
Target sequence (P48145 whole entry, looked up): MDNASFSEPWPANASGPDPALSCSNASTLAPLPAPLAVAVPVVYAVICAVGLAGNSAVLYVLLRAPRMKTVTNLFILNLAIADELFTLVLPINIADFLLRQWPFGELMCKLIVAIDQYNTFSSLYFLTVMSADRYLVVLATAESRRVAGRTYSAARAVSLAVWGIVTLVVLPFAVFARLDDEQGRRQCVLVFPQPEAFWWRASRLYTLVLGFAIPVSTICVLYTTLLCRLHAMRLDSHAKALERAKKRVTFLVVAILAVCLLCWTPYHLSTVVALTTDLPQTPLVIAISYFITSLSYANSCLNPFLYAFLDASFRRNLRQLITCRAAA
Numbers without * were called inactive; i = inactive; . = no result given. An excerpt weighted towards active compounds, which were near 3.7% of everything screened.

SMILES | CHT allo act | CHT block | ANO1 activ | TMEM16A inh | Kir21 inh | GPR7 antag
Cc1ccc2nc(CCc3nc4ccc(C)cc4[nH]3)[nH]c2c1 | i | i | i | i | -4.4* | -23
Cc1cc(C)c(S(=O)(=O)NCc2cccnc2)c(C)c1 | i | i | . | i | 0.45 | 3
O=C(NCCCN1CCOCC1)c1cc(S(=O)(=O)N2CCOCC2)ccc1Cl | . | . | i | . | . | .
COc1ccc(C)cc1NC(=O)CSc1nnc2ccc(-c3ccncc3)nn12 | i | i | i | i | -0.48 | .
CC1(C)CC(=O)C2=C(C1)OC1=C(C(=O)CC(C)(C)C1)C2c1ccc(O)c([N+](=O)[O-])c1 | i | i | i | i | 1.8 | -6
NS(=O)(=O)c1ccc(CCNC(=O)CCCOc2ccccc2)cc1 | i | i | -4.6* | i | 0.7 | -14
Cc1cc(C)n(C(C[N+](=O)[O-])c2ccc(Cl)cc2)n1 (stereo not drawn) | i | i | i | i | -5.2* | -7
O=c1c2ccccc2nc(COc2ccccc2)n1/N=C/c1cc([N+](=O)[O-])ccc1O | i | i | i | 100* | -0.15 | -6
CC(C)N(C(=O)c1nn(C)c2c1CSc1ccccc1-2)C1CCCCC1 | i | i | i | 25* | 0.69 | -12
CC(C(=O)Nc1ccccc1Oc1ccccc1)c1ccccc1 (stereo not drawn) | i | i | i | i | -5* | -2
O=C(C1CCN(S(=O)(=O)c2cccc3nsnc23)CC1)N1CC=C(c2ccccc2)CC1 | i | i | i | 25* | -0.75 | 3
c1ccc(-c2nc(N3CCNCC3)nc3ccccc23)cc1 | i | i | i | i | -7.2* | -3
Cc1occc1C(=O)N1CCN(c2ncccn2)CC1 | i | i | -50* | i | 1.1 | -14
CCOc1ccc(NC(=O)CN2C(=O)CSC2=O)cc1 | i | i | i | i | -0.07 | -2
O=C(NCc1cccs1)C1CCN(c2nccs2)CC1 | i | i | i | i | 0.7 | -8
CCOC(=O)C1(CCOc2ccccc2)CCN(Cc2ccc(OC)c(O)c2)CC1 | i | i | i | i | -1.1 | 11
CCN(CC(=O)Nc1c(F)cccc1F)C(=O)/C=C/c1ccc(S(=O)(=O)N2CCCCCC2)cc1 | i | i | i | 25* | 0.34 | .
CCn1c(N2CCN(CC(=O)c3ccc(OC)cc3)CC2)nc2ccccc21 | . | . | . | . | . | 9
CCOc1ccc(C(=O)C(C)OC(=O)c2nc(Cl)ccc2Cl)cc1 (stereo not drawn) | i | i | i | i | 0.89 | .
C#CCOCCOCCOCCNc1nc(N2CCN(C(=O)CCCCCCCCCCNC(=O)[C@H](CCCCN)n3cc(C)nn3)CC2)nc(N2CCN(C(=O)CCCCCCCCCCNC(=O)[C@@H]([C@H](C)CC)n3cc(CCCCCN)nn3)CC2)n1 | i | i | -18* | 25* | . | .
CCOc1ccc(S(=O)(=O)N2CCN(c3ncccn3)CC2)cc1 | i | i | i | i | -1.2 | 36
Cc1ccc(Cl)c(OCCCCN(C)Cc2ccccc2)c1 | i | i | i | i | -9.5* | -6
CC(C)[C@H](NC(=O)CCCn1nnc2ccccc2c1=O)C(=O)O | i | i | i | i | 1.8 | -13
Cc1sc2ncnc(N3CCN(CCOc4ccc(Cl)cc4)CC3)c2c1C | i | i | i | 100* | 0.22 | 5
CC1(C)CC(=O)C2=C(C1)OC(N)=C(C#N)C2c1cc2c(cc1[N+](=O)[O-])OCO2 (stereo not drawn) | i | i | -5* | i | -11 | -11
CN(CC(=O)NCCc1ccccc1)S(=O)(=O)c1cccs1 | i | i | -5.4* | i | 0.77 | -7
Cc1ccc(S(=O)(=O)N(CC(=O)NCc2ccc(F)cc2)C(=O)N2CCN(C)CC2)cc1 | i | i | i | i | -0.11 | .
Cc1cc(/C=N/n2c(COc3ccccc3C)nc3ccccc3c2=O)c(O)c([N+](=O)[O-])c1 | i | i | i | 100* | 1.7 | -2
COc1ccc(-c2cnc(N)nc2-c2ccc(OC)cc2O)cc1 | i | i | -17* | i | 0.02 | -9
C=CCc1cc(Cl)ccc1OCCCNC(C)C | i | i | i | i | -3.1 | 8
